Source: PubChem BioAssay (NCI)
The panel holds about 83,000 compounds, 20% with a hit somewhere; the sample as a whole holds those more often.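 Growth was measured after 48 h exposure to one concentration of compound in 96-well plates. Values under 10 count as active.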 The source made the active and inactive calls.

Experiments:
Assay in all cases: NCI-60 one-dose screen, 48 h (100 = growth as untreated, 0 = no growth, -100 = all killed)
Conditions in all cases: 10 µM unless noted
HCT-15 colon = test system: HCT-15 colon
HT29 colon = test system: HT29 colon
SNB-75 CNS = test system: SNB-75 CNS
SNB-19 CNS = test system: SNB-19 CNS
U251 CNS = test system: U251 CNS
PC-3 prostate = test system: PC-3 prostate
SK-MEL-5 melanoma = test system: SK-MEL-5 melanoma
UACC-62 melanoma = test system: UACC-62 melanoma
LOX IMVI melanoma = test system: LOX IMVI melanoma
SK-MEL-28 melanoma = test system: SK-MEL-28 melanoma

Measured: growth

COc1cc2c(Oc3ccc(NC(=O)C4(C(=O)Nc5ccc(F)cc5)CC4)cc3F)ccnc2cc1OCCCN1CCOCC1
active: HCT-15 colon -26% | HT29 colon -59.2% | SNB-75 CNS -96.9% | U251 CNS -57.8% | PC-3 prostate 7.39% | SK-MEL-5 melanoma -96.1% | UACC-62 melanoma -67.8% | LOX IMVI melanoma -89.5% | SK-MEL-28 melanoma -78.2%
inactive: SNB-19 CNS 10.6%

COc1cc2c3c(c1)nc(C)n3CCC2
inactive: HCT-15 colon 98.2% | HT29 colon 97.2% | SNB-75 CNS 83.4% | SNB-19 CNS 101% | U251 CNS 91.9% | PC-3 prostate 90.1% | SK-MEL-5 melanoma 97.4% | UACC-62 melanoma 100% | LOX IMVI melanoma 92.7% | SK-MEL-28 melanoma 106%

O=C(Nc1ccc(C2=NCCCN2)cc1)c1ccc(C(=O)Nc2ccc(C3=NCCCN3)cc2)nc1
inactive: HCT-15 colon 108% | HT29 colon 109% | SNB-75 CNS 87% | SNB-19 CNS 96.8% | U251 CNS 105% | PC-3 prostate 106% | SK-MEL-5 melanoma 99.3% | UACC-62 melanoma 99.5% | LOX IMVI melanoma 105% | SK-MEL-28 melanoma 120%

N#Cc1cc2[nH]c3ccc(OC(F)(F)F)cc3c2oc1=O
inactive: HCT-15 colon 58.8% | HT29 colon 79.6% | SNB-75 CNS 53.6% | SNB-19 CNS 93.6% | U251 CNS 73.2% | PC-3 prostate 60.3% | SK-MEL-5 melanoma 70.8% | UACC-62 melanoma 88.9% | LOX IMVI melanoma 74.5% | SK-MEL-28 melanoma 93%

Brc1ccc([I+]c2ccc(Br)cc2)cc1
inactive: HCT-15 colon 49.3% | PC-3 prostate 24.7% | UACC-62 melanoma 27% | LOX IMVI melanoma 20.4%
active: HT29 colon 5.37% | SNB-75 CNS -82.2% | SNB-19 CNS -92.4% | U251 CNS -85% | SK-MEL-5 melanoma -82.9% | SK-MEL-28 melanoma -14.6%

CCOC(=O)c1sc(NC(=O)COc2ccc(/C=C3\Cc4ccc(Cl)cc4C3=O)cc2)nc1C
inactive: HCT-15 colon 120% | HT29 colon 116% | SNB-75 CNS 95.8% | SNB-19 CNS 102% | U251 CNS 99.2% | PC-3 prostate 97% | SK-MEL-5 melanoma 106% | UACC-62 melanoma 93.4% | LOX IMVI melanoma 97.9% | SK-MEL-28 melanoma 127%

CO[C@H]1C[C@@H]2CC[C@@H](C)[C@@](O)(O2)C(=O)C(=O)N2CCCC[C@H]2C(=O)O[C@H]([C@H](C)C[C@@H]2CC[C@@H](OC(=O)C(C)(CO)CO)[C@H](OC)C2)CC(=O)[C@H](C)/C=C(\C)[C@@H](O)[C@@H](OC)C(=O)[C@H](C)C[C@H](C)\C=C/C=C/C=C/1C
inactive: HCT-15 colon 27.3% | SNB-19 CNS 30.6% | U251 CNS 19.4% | PC-3 prostate 18.1% | SK-MEL-5 melanoma 12.9% | UACC-62 melanoma 31.5% | LOX IMVI melanoma 22.5% | SK-MEL-28 melanoma 34.2%
active: HT29 colon 4.55% | SNB-75 CNS -0.0597%

O=C(Nc1nc2cccc(-c3ccc(CN4CCS(=O)(=O)CC4)cc3)n2n1)C1CC1
inactive: HCT-15 colon 94.7% | HT29 colon 65.4% | SNB-75 CNS 90.3% | SNB-19 CNS 48% | U251 CNS 65.3% | PC-3 prostate 76.9% | SK-MEL-5 melanoma 74.6% | UACC-62 melanoma 87.6% | LOX IMVI melanoma 60.4% | SK-MEL-28 melanoma 90.2%

CCc1nc2cc(/C=C/C(=O)NO)ccc2c(=O)n1CCc1ccc(OC)cc1
active: HT29 colon 6.61% | SK-MEL-5 melanoma 0.923% | UACC-62 melanoma -5.16% | LOX IMVI melanoma -21.8%
inactive: HCT-15 colon 25.2% | SNB-75 CNS 24.1% | SNB-19 CNS 35.9% | U251 CNS 16.5% | PC-3 prostate 22.9% | SK-MEL-28 melanoma 30%

CCc1nc2cc(F)c(/C=C/C(=O)NO)cc2c(=O)n1CCc1ccccc1
active: U251 CNS 7.95% | SK-MEL-5 melanoma 4.25% | UACC-62 melanoma -21.7% | LOX IMVI melanoma -33.9%
inactive: HCT-15 colon 24.4% | HT29 colon 13.2% | SNB-75 CNS 34.8% | SNB-19 CNS 30.2% | PC-3 prostate 22.6% | SK-MEL-28 melanoma 19.4%

Cc1cc(N(CCNc2ccnc3cc(Cl)ccc23)Cc2ccc3c(c2)OCO3)nc(N2CCN(C)CC2)n1
inactive: SNB-75 CNS 32.4% | SNB-19 CNS 29.4% | PC-3 prostate 48.2% | UACC-62 melanoma 33.7%
active: HCT-15 colon 0.627% | HT29 colon 0.16% | U251 CNS -22.1% | SK-MEL-5 melanoma -96.1% | LOX IMVI melanoma -71.8% | SK-MEL-28 melanoma -65.7%

COc1ccc(/C(C)=C(\c2ccc(Cl)cc2)c2ccc(OCCN3CCCCCC3)cc2)cc1
active: HT29 colon 8.63%
inactive: HCT-15 colon 26.6% | SNB-75 CNS 74.4% | SNB-19 CNS 64.7% | U251 CNS 42.3% | PC-3 prostate 45.3% | SK-MEL-5 melanoma 48.3% | UACC-62 melanoma 67.8% | LOX IMVI melanoma 35.8% | SK-MEL-28 melanoma 71.6%

CCN1CCN(c2cc(C)nc(N(CCCNc3ccnc4cc(Cl)ccc34)Cc3ccc4c(c3)OCO4)n2)CC1
active: HCT-15 colon 1.33% | HT29 colon -12.2% | SNB-75 CNS -15% | U251 CNS -45.4% | SK-MEL-5 melanoma -95.7% | UACC-62 melanoma -47.8% | LOX IMVI melanoma -75% | SK-MEL-28 melanoma -73.6%
inactive: SNB-19 CNS 16.3% | PC-3 prostate 15.8%

COc1ccc(-c2cnc(-c3ccc(Cl)cc3)[nH]2)cc1OC
inactive: HCT-15 colon 100% | HT29 colon 97.6% | SNB-75 CNS 72.8% | SNB-19 CNS 96% | U251 CNS 102% | PC-3 prostate 81.3% | SK-MEL-5 melanoma 97.4% | UACC-62 melanoma 94.6% | LOX IMVI melanoma 110% | SK-MEL-28 melanoma 104%

CCOC(=O)C1=C(C)N=C2Sc3cccc(OC)c3N2[C@H]1c1ccccn1
inactive: HCT-15 colon 104% | HT29 colon 97.3% | SNB-75 CNS 93.7% | SNB-19 CNS 96.8% | U251 CNS 96.4% | PC-3 prostate 88.3% | SK-MEL-5 melanoma 101% | UACC-62 melanoma 87.1% | LOX IMVI melanoma 96.7% | SK-MEL-28 melanoma 119%

O=C(Nc1ccc(C(=O)Nc2ccc(C3=NCCCN3)cc2)cc1)Nc1ccc(C2=NCCCN2)cc1
inactive: HCT-15 colon 100% | HT29 colon 92.8% | SNB-75 CNS 91% | SNB-19 CNS 95.6% | U251 CNS 84.6% | PC-3 prostate 90% | SK-MEL-5 melanoma 54.7% | UACC-62 melanoma 82.7% | LOX IMVI melanoma 85.8% | SK-MEL-28 melanoma 105%

CC1(O)CC(c2nc(-c3ccc4ccc(-c5ccccc5)nc4c3)c3c(N)nccn23)C1 (stereo not given)
inactive: HCT-15 colon 21.1% | SNB-75 CNS 32% | SNB-19 CNS 64.7% | U251 CNS 56.7% | PC-3 prostate 35.3% | SK-MEL-5 melanoma 15% | UACC-62 melanoma 39.9% | LOX IMVI melanoma 34.7% | SK-MEL-28 melanoma 40.7%
active: HT29 colon 5.34%

C=CC(=O)Nc1cccc(Oc2nc(Nc3ccc(N4CCN(C)CC4)cc3)nc3ccsc23)c1
inactive: SNB-19 CNS 12.8%
active: HCT-15 colon -21.9% | HT29 colon -60% | SNB-75 CNS -81.1% | U251 CNS -84.7% | PC-3 prostate -44.5% | SK-MEL-5 melanoma -97.2% | UACC-62 melanoma -78.2% | LOX IMVI melanoma -85% | SK-MEL-28 melanoma -91.6%

COC(=O)N[C@@H](C)CNc1nccc(-c2cn(C(C)C)nc2-c2cc(Cl)cc(NS(C)(=O)=O)c2F)n1
inactive: HCT-15 colon 53.6% | SNB-75 CNS 51.8% | SNB-19 CNS 108% | U251 CNS 87.2% | PC-3 prostate 90.7% | SK-MEL-5 melanoma 51.4% | LOX IMVI melanoma 37.5%
active: HT29 colon 7.99% | UACC-62 melanoma -11% | SK-MEL-28 melanoma -0.756%

COC(=O)[C@H](Cc1ccc(O)cc1)NC(=O)[C@@H](OC)[C@@H]1Cc2cc3cc(OC4CC(OC5CC(O)C(O)C(C)O5)C(O)C(C)O4)c(C)c(O)c3c(O)c2C(=O)[C@H]1OC1CC(OC2CC(OC3CC(C)(O)C(O)C(C)O3)C(O)C(C)O2)C(O)C(C)O1 (stereo not given in full)
active: HT29 colon 3.68% | SNB-75 CNS -52.5% | SNB-19 CNS 8.72% | U251 CNS 7.18% | SK-MEL-5 melanoma -53.3% | UACC-62 melanoma -53.1% | LOX IMVI melanoma -31.2% | SK-MEL-28 melanoma -26.6%
inactive: HCT-15 colon 47.5% | PC-3 prostate 13.4%

COC(=O)[C@@H](NC(=O)[C@@H](OC)[C@@H]1Cc2cc3cc(OC4CC(OC5CC(O)C(O)C(C)O5)C(O)C(C)O4)c(C)c(O)c3c(O)c2C(=O)[C@H]1OC1CC(OC2CC(OC3CC(C)(O)C(O)C(C)O3)C(O)C(C)O2)C(O)C(C)O1)C(C)C (stereo not given in full)
inactive: HCT-15 colon 23.9% | PC-3 prostate 18.8%
active: HT29 colon 6.32% | SNB-75 CNS -24.3% | SNB-19 CNS 8.43% | U251 CNS -28.1% | SK-MEL-5 melanoma -74.3% | UACC-62 melanoma -65.1% | LOX IMVI melanoma -76.2% | SK-MEL-28 melanoma -1.86%

COC[C@@H](C)n1c(C2CCOCC2)nc2c1C1C=C(OC)C(c3c(C)noc3C)=CC1N=C2 (stereo not given in full)
inactive: HCT-15 colon 30.7% | HT29 colon 17.4% | SNB-19 CNS 46.3% | U251 CNS 69% | PC-3 prostate 38.2% | SK-MEL-5 melanoma 38.7% | UACC-62 melanoma 18.5% | LOX IMVI melanoma 19.6% | SK-MEL-28 melanoma 65.4%
active: SNB-75 CNS 2.03%

CC(C)(O)CC(=O)NCCn1ccc2ncnc(Nc3ccc(Oc4cccc(C(F)(F)F)c4)c(Cl)c3)c21
active: HT29 colon -24.2% | U251 CNS 9.09% | PC-3 prostate 1.54% | SK-MEL-5 melanoma -19.9% | UACC-62 melanoma -7.61% | LOX IMVI melanoma 6.23% | SK-MEL-28 melanoma -0.504%
inactive: HCT-15 colon 12.2% | SNB-75 CNS 29.3% | SNB-19 CNS 18.7%

CCCCn1c(C)nc2ccc(Nc3nc(N4CCN(C)CC4)nc4nc[nH]c34)cc21
inactive: HCT-15 colon 110% | HT29 colon 90.9% | SNB-75 CNS 63.5% | SNB-19 CNS 95.6% | U251 CNS 82.9% | PC-3 prostate 84.2% | SK-MEL-5 melanoma 86.8% | UACC-62 melanoma 91.9% | LOX IMVI melanoma 83.9% | SK-MEL-28 melanoma 109%

Cc1ccccc1N1C(c2ccccc2)=NNC12C=CC(=O)C=C2Cl (stereo not given)
inactive: HCT-15 colon 108% | HT29 colon 96.2% | SNB-75 CNS 96.3% | SNB-19 CNS 106% | U251 CNS 94.2% | PC-3 prostate 96.2% | SK-MEL-5 melanoma 115% | UACC-62 melanoma 98.1% | LOX IMVI melanoma 98.7% | SK-MEL-28 melanoma 101%
